In PubChem BioAssay (NCATS):
Records with an inconclusive call do not appear. Where a call stands in place of a potency, no number is given. Calls of active or inactive are those of the source. Calls follow the shape of the dose curve; as a rule, active = well fitted inhibition curve with a large enough effect; inconclusive = small, poorly fitted or top-dose-only effect; inactive = flat fitted curve, though single readings scatter.

target: Aldehyde dehydrogenase, mitochondrial (Homo sapiens) (UniProt P05091); assay: qHTS for Inhibitors of the Aldehyde Dehydrogenase Family (ALDH2) Primary screen (AID 2061308); details: ALDH2 enzyme inhibition qHTS, 1536-well; series mostly up to 56 µM; also: nearly all actives have a fitted effect of over 55% in size

| SMILES | Potency | activity change, negative = inhibition |
| --- | --- | --- |
| O=C(CNC(=O)C1CCCCC1)OC(C(=O)c1ccccc1)c1ccccc1 (stereo not given) | inactive |  |
| CC(C)C1=CC2=CCC3[C@](C)(CCC[C@@]3(C)C(=O)O)C2CC1O (stereo not given in full) | inactive |  |
| O=C1CCCC2=C1C(c1[nH]ncc1Cl)N=C(Nc1cccnc1)N2 (stereo not given) | inactive |  |
| COc1cccc(C2c3c(ncn(-c4ccc(NC(C)=O)cc4)c3=N)Oc3ccc4ccccc4c32)c1 (stereo not given) | inactive |  |
| CCCn1c(-c2ccc(F)cc2)nc2c(NCCCCN3CCCC3)nc(C)nc21 | inactive |  |
| CN[C@@H]1[C@H](O[C@H]2[C@H](O[C@@H]3[C@@H](O)[C@H](O)[C@@H](N=C(N)N)[C@H](O)[C@H]3N=C(N)N)O[C@@H](C)[C@]2(O)CO)O[C@@H](CO)[C@H](O)[C@H]1O | inactive |  |
| O=[S+]([O-])(Nc1nccs1)c1ccc(NCc2ccc(Cl)c(Cl)c2)cc1 | inactive |  |
| COC(=N)c1nc2ccc3ncnc(Nc4ccc(F)cc4Br)c3c2s1 | inactive |  |
| Cn1c(=O)c2c(nc(CN3CCN(C(=O)C4CC4)CC3)n2Cc2cccc(F)c2)n(C)c1=O | inactive |  |
| Cc1cc2c(s1)c1cnn(Cc3ccc(F)c(F)c3)c(=O)c1n2C | inactive |  |
| Cc1cc2c(s1)c1cnn(Cc3ccc(C(F)(F)F)cc3F)c(=O)c1n2C | inactive |  |
| C[C@@H]1CN(c2c(F)c(F)c3c(=O)c(C(=O)O)cn(C4CC4)c3c2F)C[C@H](C)N1 |  | -0.742% [at 11.2 µM] (inactive) |
| CCCN1CCN(c2cccc(Nc3nn4c(=O)c5ccccc5nc4s3)c2)CC1 | inactive |  |
| Cc1cc(C)n2ncc(C(=O)Nc3ccncc3)c2n1 | inactive |  |
| O=S(=O)(c1ccc2c(c1)OCCO2)N1CCN(S(=O)(=O)c2c(Cl)cc(C(F)(F)F)cc2Cl)CC1 | inactive |  |
| O=S(=O)(c1cccc(C(F)(F)F)c1)N1CCN(S(=O)(=O)c2ccc3c(c2)OCCO3)CC1 | inactive |  |
| Cc1cc(NC(=O)Nc2nnc(-c3cccnc3)s2)ccc1F | inactive |  |
| CCN(CC)Cc1cccc(/C=C/c2nc3ccc(F)cc3c(=O)n2-c2ccccc2Cl)n1 | inactive |  |
| CC(C)(C)c1ccc(-c2csc(N3CCC(C(N)=O)CC3)n2)cc1 | inactive |  |
| CC(=O)Nc1cccc(S(=O)(=O)Nc2ccc(C)c(C)c2)c1 | inactive |  |

| SMILES | Potency | activity change, negative = inhibition |
| --- | --- | --- |
| O=C(COC(=O)CNC(=O)c1ccccc1Cl)Nc1cc(C(F)(F)F)ccc1Cl | inactive |  |
| COc1cccc(C2c3c(ncn(-c4cccc(F)c4)c3=N)Oc3ccc4ccccc4c32)c1 (stereo not given) | inactive |  |
| Cn1nnnc1Sc1ncnc2n[nH]c(-c3cccc(S(C)(=O)=O)c3)c12 | inactive |  |
| CN(C)C/C=C/C(=O)Nc1cccc(C(=O)Nc2ccc(Nc3nccc(-c4cccnc4)n3)cc2)c1 | inactive |  |
| O=[N+]([O-])c1ccccc1S(=O)(=O)N1CCN(S(=O)(=O)c2ccc3c(c2)OCCO3)CC1 | inactive |  |
| Cc1ccc(-c2csc3ncnc(Sc4nnnn4C)c23)cc1 | inactive |  |
| CN(C)S(=O)(=O)c1ccc(-c2nc(NCc3ccc(-c4ccnc(C(F)(F)F)c4)cc3)c3ccccc3n2)cc1 | inactive |  |
| Cc1cc2c(s1)c1cnn(Cc3ccc(C#N)cc3)c(=O)c1n2C | inactive |  |
| c1csc(CNc2ncnc3ccc(-c4ccoc4)cc23)c1 | inactive |  |
| CCCCN(C)C(=O)Cn1nc(-c2cncnc2)ccc1=O | inactive |  |
| Cn1nnnc1Sc1ncnc2scc(-c3ccccc3Br)c12 | inactive |  |
| Cc1ccc(NS(=O)(=O)c2ccc3c(c2)CCC(=O)N3)cc1C | inactive |  |
| O=C(O)Cc1cc(F)c(S(=O)(=O)N2CCN(S(=O)(=O)c3ccc4c(c3)OCCO4)CC2)cc1F | inactive |  |
| CC(=O)O[C@@H]1C=C2[C@H](CC[C@@]3(C)[C@@]2(O)CC[C@H]2Cc4c([nH]c5ccccc45)[C@@]23C)O[C@@H]1C(C)(C)O | inactive |  |
| COc1ccccc1-c1ccc(=O)n(CC(=O)NCCc2ccccc2)n1 | inactive |  |
| CC(C)n1nc(Cc2cccc3ccccc23)c2c(N)ncnc21 | inactive |  |
| O=C1CCCC2=C1C(c1[nH]ncc1Cl)N=C(Nc1ccccc1)N2 (stereo not given) | inactive |  |
| O=C(Nc1nc(-c2ccccc2)cs1)c1ccccc1Cl | inactive |  |
| Cc1ccc(OCCn2c(CCNC(=O)c3cccc4cc[nH]c34)nc3ccccc32)cc1 | inactive |  |
| COC(=O)c1ccc(O)c2ncc(NC3CCNCC3)cc12 | inactive |  |
